Results filed as inconclusive are left out. Where a structure was tested more than once in an assay, its records may differ in their call. Calls of active or inactive are those of the source. Unless noted, the call rests on the fitted dose curve.
How the values were obtained:
[1] = Nuclear factor erythroid 2-related factor 2/antioxidant responsive element (Nrf2/ARE) small molecule agonists: qHTS cell viability counter screen in human keratinocytes (AID 1919968; active means well fitted curve in the direction sought with a large enough effect in the repeat runs; an effect the other way counts as inactive or inconclusive; further: nearly all actives have a fitted effect of over 55% in size); settings: KeratinoSens HaCaT ARE cells viability, CellTiter-Fluor, 24 h; series mostly up to 92.4 µM
Procedure, shortened: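 Cells of the KeratinoSens line were plated at 1,500 per well and left for 5 h before compound transfer from DMSO stocks. After a 23 h incubation (37 C, 5% CO2), CellTiter-Fluor was added. Signal was taken as fluorescence intensity 1 h later.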

[2] = Nuclear factor erythroid 2-related factor 2/antioxidant responsive element (Nrf2/ARE) small molecule agonists: luciferase reporter gene qHTS assay in human keratinocytes (AID 1919969); settings: KeratinoSens HaCaT ARE-luciferase, luminescence, 24 h; series mostly up to 92.4 µM; further: nearly all actives have a fitted effect of over 35% in size; further: potency means the concentration at half of the fitted maximal effect
[3] = biological target: Gonadotropin-releasing hormone receptor (Homo sapiens) (UniProt P30968); assay: Human gonadotropin-releasing hormone receptor (GnRHR) small molecule agonists, calcium flux assay in GnRHR-HEK293 cells (AID 1920063); settings: calcium flux fluorescence, agonist mode; series mostly up to 57.6 µM; further: nearly all actives have a fitted effect of over 35% in size
Procedure, shortened: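 Compounds dissolved in DMSO are pin-transferred onto dye-loaded GnRHR-HEK293 cells, which were seeded 18 h before at 37 C/5% CO2. Calcium signal is read as fluorescence intensity at 1 s intervals for 3 min.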

[4] = biological target: KiSS-1 receptor (Homo sapiens) (UniProt Q969F8); assay: Human kisspeptin (KISS1R) small molecule agonists, calcium flux assay in KISS1R-HEK293 cells (AID 1920064; active means well fitted curve in the direction sought with a large enough effect in the repeat runs; an effect the other way counts as inactive or inconclusive); settings: KISS1R-HEK293, calcium flux fluorescence, agonist; series mostly up to 76.8 µM
Procedure, shortened: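 Cell line: HEK293, stable human KISS1R. Dye loading 1 h at 37 C after 18 h culture. Read: kinetic fluorescence, 480/540 nm, 3 min at 1 s intervals.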

[5] = G protein-coupled receptor (GPCR) small molecule agonists, calcium flux assay: HEK293 wild type cell line counter screen (AID 1920065); settings: HEK293 WT calcium flux, fluorescence, agonist mode; series mostly up to 57.6 µM
Procedure, shortened: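 Tox21 10K compounds, 15 concentrations each in triplicate, pin-transferred in DMSO onto dye-loaded cells; kinetic read at 480/540 nm for 3 min, 1 s intervals.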

[6] = p53 small molecule agonists, cell-based qHTS assay with human liver microsomes (AID 1963577); settings: HCT-116 p53RE-bla with human liver microsomes, ratio, 16 h; series mostly up to 66 µM
Procedure, shortened: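 Compounds act here after metabolic activation: human liver microsomes and NADPH, both at 0.5 mg/mL final, were co-added to p53RE-bla cells. Incubation ran 16 h at 37 C, followed by LiveBLAzer detection.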

[7] = p53 small molecule agonists, cell-based qHTS assay with rat liver microsomes (AID 1963578); settings: HCT-116 p53RE-bla, beta-lactamase ratio, 16 h; series mostly up to 66 µM
Procedure, shortened: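 Read-out is beta-lactamase reporter fluorescence (LiveBLAzer, 2 h, room temperature, dark) in p53RE-bla cells treated 16 h at 37 C with compound, rat liver microsomes and NADPH, both 0.5 mg/mL final.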

[8] = p53 small molecule agonists, cell-based qHTS assay with human liver microsomes: qHTS cell viability counter screen (AID 1963579); settings: p53RE-bla HCT-116 viability, ATP luminescence, 16 h, HLM; series mostly up to 66 µM; further: nearly all actives have a fitted effect of over 45% in size
Procedure, shortened: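 Cells carrying the p53 response-element beta-lactamase reporter are treated for 16 h at 37 C with test compounds in the presence of human liver microsomes and NADPH (both 0.5 mg/mL final); ATP-based CellTiter-Glo luminescence then reports viability.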

[9] = p53 small molecule agonists, cell-based qHTS assay with rat liver microsomes: qHTS cell viability counter screen (AID 1963580); settings: p53RE-bla HCT-116 + rat microsomes, ATP viability, 16 h; series mostly up to 66 µM; further: nearly all actives have a fitted effect of over 45% in size
Procedure, shortened: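 Cytotoxicity counter screen: intracellular ATP read by CellTiter-Glo luminescence in the p53 reporter wells. HCT-116 p53RE-bla cells were treated for 16 h at 37 C alongside rat liver microsomes and NADPH, each 0.5 mg/mL final.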

[10] = p53 small molecule agonists, cell-based qHTS assay: qHTS cell viability counter screen (AID 1963581); settings: p53RE-bla HCT-116 viability, ATP luminescence, 16 h; series mostly up to 66 µM; further: nearly all actives have a fitted effect of over 45% in size
Procedure, shortened: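 ATP content measured by luminescence in HCT-116 p53RE-bla cells treated 16 h at 37 C, same wells as the reporter screen.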

[11] = p53 small molecule agonists, cell-based qHTS assay (AID 1963582; active means well fitted activation curve with a large enough effect in the signal ratio in the repeat runs, not every such curve was filed as active; the % refers to the signal ratio); settings: HCT-116 p53RE-bla reporter, beta-lactamase FRET ratio, 16 h; series mostly up to 66 µM
Procedure, shortened: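 16 h compound exposure (37 C) of p53 response element–bla cells, preceded by 5 h recovery at 37 C/5% CO2; read-out via LiveBLAzer B/G FRET substrate, 2 h RT, fluorescence intensity.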

[12] = biological target: 5-hydroxytryptamine receptor 2A (Homo sapiens) (UniProt P28223); assay: 5-hydroxytryptamine receptor 2A (HTR2A) small molecule antagonists, cell-based qHTS assay (AID 1963586); settings: HTR2A-CHO cells, DOI-induced calcium flux, fluorescence; series mostly up to 61.5 µM; further: nearly all actives have a fitted effect of over 45% in size
Procedure, shortened: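 CHO cells stably expressing human HTR2A were plated for 18 h at 37 C, then loaded with calcium dye for 1 h. Compounds were preincubated 5 min at room temperature before DOI (4 nM solution) was added. Kinetic fluorescence was read for 3 min.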

[13] = biological target: 5-hydroxytryptamine receptor 2A (Homo sapiens) (UniProt P28223); assay: 5-hydroxytryptamine receptor 2A (HTR2A) small molecule agonists, cell-based qHTS assay (AID 1963587); settings: HTR2A-CHO cells, calcium flux fluorescence, agonist mode; series mostly up to 76.8 µM; further: nearly all actives have a fitted effect of over 30% in size
Procedure, shortened: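 Kinetic calcium-flux fluorescence (2 min, 1 sec intervals) after compound addition in agonist mode. HTR2A-CHO cells were cultured 18 h, then dye-loaded 1 h at 37 C.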

[14] = biological target: Muscarinic acetylcholine receptor M1 (Homo sapiens) (UniProt P11229); assay: Cholinergic receptor muscarinic 1 (CHRM1) small molecule antagonists, cell-based qHTS assay (AID 1963588); settings: CHRM1-CHO antagonist mode, calcium flux fluorescence; series mostly up to 61.5 µM; further: nearly all actives have a fitted effect of over 40% in size
Procedure, shortened: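 Compounds were tested at 15 concentrations in three independent runs. Dye-loaded CHRM1-CHO cells were exposed 5 min at room temperature before stimulation by acetylcholine added at 50nM. Intracellular calcium was read kinetically on FDSS for 3 min.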

[15] = biological target: Muscarinic acetylcholine receptor M1 (Homo sapiens) (UniProt P11229); assay: Cholinergic receptor muscarinic 1 (CHRM1) small molecule agonists, cell-based qHTS assay (AID 1963589); settings: CHRM1-CHO cells, agonist mode, calcium flux fluorescence; series mostly up to 76.8 µM; further: nearly all actives have a fitted effect of over 35% in size
Procedure, shortened: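 Homogeneous fluorescence calcium flux, agonist mode. Human M1-expressing CHO cells; compound dosed at 15 concentrations, three independent runs; signal sampled every 1 sec.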

[16] = cAMP Responsive Elements (CRE) small molecule agonists, cell-based qHTS assay (AID 1963590); settings: CRE-bla HEK293T, beta-lactamase FRET ratio, 3 h; series mostly up to 92.4 µM
Procedure, shortened: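 HEK 293T cells stably bearing CRE-bla were plated at 2,000 cells per well and rested 18 h. Compounds, positive controls or DMSO were added for 3 h at 37 C. LiveBLAzer B/G substrate was then loaded for 2 h at room temperature.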

[17] = cAMP Responsive Elements (CRE) small molecule antagonists, cell-based qHTS assay (AID 1963591; active means well fitted inhibition curve with a large enough effect in the signal ratio in the repeat runs, not every such curve was filed as active; the % refers to the signal ratio); settings: CRE-bla HEK293T, beta-lactamase FRET ratio; series mostly up to 92.4 µM
Procedure, shortened: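 First, CRE-bla HEK293T cells settled 18 h at 37 C. Next, compound and 0.25 uM final NKH477 were applied for 3 h. Last, LiveBLAzer B/G substrate was loaded for 2 h at room temperature.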

[18] = biological target: Beta-2 adrenergic receptor (Homo sapiens) (UniProt P07550); assay: Adrenergic beta2 receptor (ADRB2) small molecule antagonists, cell-based qHTS assay (AID 1963592); settings: CHO-ADRB2 cells, isoproterenol-stimulated cAMP HTRF ratio, 0.5 h; series mostly up to 92.4 µM; further: nearly all actives have a fitted effect of over 50% in size; further: potency means the concentration at half of the fitted maximal effect
Procedure, shortened: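 Assay format: CHO-ADRB2 cells, 18-20hr seeding at 37C/5% CO2, then compound plus 1nM isoproterenol agonist mix for 0.5hr RT. Homogeneous time-resolved fluorescence cAMP detection after 1hr, expressed as 665/615 nm ratio.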

[19] = biological target: D(2) dopamine receptor (Homo sapiens) (UniProt P14416); assay: Dopamine D2 receptor (DRD2) small molecule agonists, cell-based qHTS assay (AID 1963594); settings: HEK293-DRD2 cAMP HTRF, agonist mode, 30 min; series mostly up to 92.4 µM; further: nearly all actives have a fitted effect of over 35% in size
Procedure, shortened: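 cAMP accumulation in DRD2-HEK293 cells measured by HTRF after 1 h detection; compounds added 10 min before NKH477 (200nM […]) forskolin-analogue stimulation, 30 min at room temperature, with Ro20-1724 present at 0.1 mM final.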

[20] = biological target: D(2) dopamine receptor (Homo sapiens) (UniProt P14416); assay: Dopamine D2 receptor (DRD2) small molecule antagonists, cell-based qHTS assay (AID 1963595; active means well fitted inhibition curve with a large enough effect in the signal ratio in the repeat runs, with a control signal flat; the % refers to the signal ratio); settings: HEK293-DRD2 cAMP HTRF antagonist mode; series mostly up to 92.4 µM
Procedure, shortened: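 HEK293 cells stably expressing DRD2 were preincubated with 0.1 mM Ro20-1724, then with compound for 10 min at room temperature. Cells were stimulated with 200 nM NKH477 plus 12 nM quinpirole for 30 min, and cAMP was read by HTRF.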

Measured: Potency

Chain of 5-hydroxytryptamine receptor 2A (Homo sapiens) (P28223 whole entry, looked up): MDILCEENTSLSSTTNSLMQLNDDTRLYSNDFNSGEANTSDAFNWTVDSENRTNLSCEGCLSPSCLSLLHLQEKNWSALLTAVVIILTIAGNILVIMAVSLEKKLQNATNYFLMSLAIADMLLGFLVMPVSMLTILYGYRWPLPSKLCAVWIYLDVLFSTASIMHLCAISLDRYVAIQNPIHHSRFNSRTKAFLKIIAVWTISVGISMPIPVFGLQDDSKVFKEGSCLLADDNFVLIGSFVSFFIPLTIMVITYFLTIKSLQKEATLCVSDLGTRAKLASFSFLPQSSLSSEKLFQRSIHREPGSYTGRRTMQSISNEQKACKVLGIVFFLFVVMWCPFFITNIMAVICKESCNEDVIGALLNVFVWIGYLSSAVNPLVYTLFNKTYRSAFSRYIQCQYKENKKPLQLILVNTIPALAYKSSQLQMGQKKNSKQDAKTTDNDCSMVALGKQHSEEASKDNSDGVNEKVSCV
Chain of KiSS-1 receptor (Homo sapiens) (Q969F8 whole entry, looked up): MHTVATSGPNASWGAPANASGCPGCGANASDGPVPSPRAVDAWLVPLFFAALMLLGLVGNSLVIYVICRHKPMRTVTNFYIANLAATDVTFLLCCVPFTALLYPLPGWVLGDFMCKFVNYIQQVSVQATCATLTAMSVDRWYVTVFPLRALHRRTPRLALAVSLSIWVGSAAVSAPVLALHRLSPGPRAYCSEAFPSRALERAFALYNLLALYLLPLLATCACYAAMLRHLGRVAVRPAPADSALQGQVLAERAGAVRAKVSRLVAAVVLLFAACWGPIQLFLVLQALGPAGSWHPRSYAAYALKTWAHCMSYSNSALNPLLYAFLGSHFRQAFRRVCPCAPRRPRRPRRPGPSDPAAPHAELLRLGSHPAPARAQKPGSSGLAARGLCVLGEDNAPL
Chain of Gonadotropin-releasing hormone receptor (Homo sapiens) (P30968 whole entry, looked up): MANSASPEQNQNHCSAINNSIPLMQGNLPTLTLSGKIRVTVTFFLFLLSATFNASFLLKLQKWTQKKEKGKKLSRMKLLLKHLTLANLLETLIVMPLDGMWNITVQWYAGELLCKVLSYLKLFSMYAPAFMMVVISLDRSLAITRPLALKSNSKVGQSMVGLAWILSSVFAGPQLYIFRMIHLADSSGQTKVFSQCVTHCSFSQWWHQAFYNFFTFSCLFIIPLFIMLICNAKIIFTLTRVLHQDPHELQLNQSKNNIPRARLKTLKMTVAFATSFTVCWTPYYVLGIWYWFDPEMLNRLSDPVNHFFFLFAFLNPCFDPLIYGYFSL
Chain of Beta-2 adrenergic receptor (Homo sapiens) (P07550 whole entry, looked up): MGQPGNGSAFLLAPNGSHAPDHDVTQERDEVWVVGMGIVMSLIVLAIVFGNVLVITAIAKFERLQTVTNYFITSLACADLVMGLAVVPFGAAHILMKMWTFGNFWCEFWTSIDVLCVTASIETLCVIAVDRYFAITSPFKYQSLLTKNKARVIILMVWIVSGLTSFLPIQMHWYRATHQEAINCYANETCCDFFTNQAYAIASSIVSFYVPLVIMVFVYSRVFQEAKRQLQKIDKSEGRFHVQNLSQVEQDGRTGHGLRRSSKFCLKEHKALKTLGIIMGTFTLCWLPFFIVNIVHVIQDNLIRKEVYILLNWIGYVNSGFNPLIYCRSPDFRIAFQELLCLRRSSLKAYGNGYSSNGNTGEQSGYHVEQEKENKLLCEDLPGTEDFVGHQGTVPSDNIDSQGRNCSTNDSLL
Chain of D(2) dopamine receptor (Homo sapiens) (P14416 whole entry, looked up): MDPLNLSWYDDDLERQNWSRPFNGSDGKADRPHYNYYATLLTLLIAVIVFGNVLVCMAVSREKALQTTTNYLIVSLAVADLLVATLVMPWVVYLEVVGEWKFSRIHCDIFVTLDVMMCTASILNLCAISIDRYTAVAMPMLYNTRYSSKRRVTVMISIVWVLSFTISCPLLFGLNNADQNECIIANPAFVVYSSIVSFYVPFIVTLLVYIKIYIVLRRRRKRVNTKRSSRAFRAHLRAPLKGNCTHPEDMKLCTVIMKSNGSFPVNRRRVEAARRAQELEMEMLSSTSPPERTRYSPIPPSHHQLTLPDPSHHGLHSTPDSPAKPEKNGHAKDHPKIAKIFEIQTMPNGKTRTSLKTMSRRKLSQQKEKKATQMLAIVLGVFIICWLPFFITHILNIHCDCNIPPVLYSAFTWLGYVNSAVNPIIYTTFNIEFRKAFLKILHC
Chain of Muscarinic acetylcholine receptor M1 (Homo sapiens) (P11229 whole entry, looked up): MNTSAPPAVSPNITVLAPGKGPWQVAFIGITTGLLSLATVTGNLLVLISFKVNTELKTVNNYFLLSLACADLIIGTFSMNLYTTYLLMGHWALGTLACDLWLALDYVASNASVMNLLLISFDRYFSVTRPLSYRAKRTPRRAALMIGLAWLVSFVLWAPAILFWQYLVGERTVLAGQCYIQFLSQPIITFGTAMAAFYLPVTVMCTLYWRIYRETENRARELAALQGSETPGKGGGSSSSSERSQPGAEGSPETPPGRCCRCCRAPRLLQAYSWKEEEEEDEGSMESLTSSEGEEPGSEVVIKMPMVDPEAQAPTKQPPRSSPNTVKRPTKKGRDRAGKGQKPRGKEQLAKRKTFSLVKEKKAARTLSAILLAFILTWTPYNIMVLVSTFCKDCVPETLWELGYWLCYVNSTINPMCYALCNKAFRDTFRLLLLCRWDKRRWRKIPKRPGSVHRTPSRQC

COC(=O)C(Br)CBr (configuration not stated)
inactive: all assays above

ClCC(Cl)(Cl)Cl
inactive: all assays above

OCC(Br)CBr (configuration not stated)
inactive: all assays above

Cl/C=C\CCl
inactive: all assays above

Oc1ccc(-c2ccccc2)cc1
active: [2] 61.1 µM
60.3 µM (active) and inactive: [18]
not listed: [19]
inactive: all other assays above

CCCCCCCCOC(=O)c1ccccc1C(=O)OCCCCCCCC
not listed: [18]
inactive: all other assays above

c1cc2c3c(cccc3c1)CC2
inactive: all assays above

CCOC(=O)C(c1c(O)c2ccccc2oc1=O)c1c(O)c2ccccc2oc1=O
inactive: all assays above

CNC(=O)N(C)c1nnc(C(C)(C)C)s1
inactive: all assays above

Cc1ccc2c(C)cccc2c1
inactive: all assays above

CC(C)c1ccc(NC(=O)N(C)C)cc1
inactive: all assays above

C=C(C)CCl
inactive: all assays above

Cc1ccc(N)cc1C
active: [2] 9.77 µM
inactive: all other assays above

C=CC#N
inactive: all assays above

CC(=O)CC(c1ccc(Cl)cc1)c1c(O)c2ccccc2oc1=O (configuration not stated)
not listed: [19]
inactive: all other assays above
